Source: PubChem BioAssay (National Center for Advancing Translational Sciences (NCATS))
A selection: hits, their analogues and other compounds. The true share with any hit is near 1.3%.
RXFP1 ag = activates the human relaxin receptor RXFP1 | Potency, µM (highest dose often 57.5 µM), most hits filed as activators | actives 0.3% (n = 370,000) | Q9HBX9 | HEK293T-RXFP1 cAMP TR-FRET, 30 min; response scale: percent of porcine relaxin response, buffer zero; active = well fitted activation curve with a large enough effect; inconclusive = small, poorly fitted or top-dose-only effect; note: nearly all actives have a fitted effect of over 60% in size
Target sequence (Q9HBX9 whole entry, looked up): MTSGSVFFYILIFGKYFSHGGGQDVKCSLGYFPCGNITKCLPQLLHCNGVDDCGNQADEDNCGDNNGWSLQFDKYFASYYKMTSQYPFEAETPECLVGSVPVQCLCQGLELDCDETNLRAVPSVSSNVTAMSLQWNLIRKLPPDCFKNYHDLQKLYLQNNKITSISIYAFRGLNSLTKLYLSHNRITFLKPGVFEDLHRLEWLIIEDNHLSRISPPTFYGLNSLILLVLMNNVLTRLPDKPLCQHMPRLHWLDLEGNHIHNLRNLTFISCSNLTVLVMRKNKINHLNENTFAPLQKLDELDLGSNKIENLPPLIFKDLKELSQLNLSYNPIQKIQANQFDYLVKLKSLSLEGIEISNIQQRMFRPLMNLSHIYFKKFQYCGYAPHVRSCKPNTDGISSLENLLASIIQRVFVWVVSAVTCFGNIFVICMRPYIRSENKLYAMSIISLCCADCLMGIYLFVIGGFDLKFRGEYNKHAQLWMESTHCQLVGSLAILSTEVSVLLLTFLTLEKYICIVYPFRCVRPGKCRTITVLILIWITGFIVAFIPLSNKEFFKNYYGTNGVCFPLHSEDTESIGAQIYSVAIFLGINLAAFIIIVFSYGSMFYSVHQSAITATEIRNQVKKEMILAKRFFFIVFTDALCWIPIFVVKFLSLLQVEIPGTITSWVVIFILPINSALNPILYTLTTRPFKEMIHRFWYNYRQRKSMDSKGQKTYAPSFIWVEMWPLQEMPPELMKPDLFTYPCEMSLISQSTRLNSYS
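HEK293T cells stably expressing RXFP1 were pretreated with the PDE4 inhibitor Ro 20174, exposed to compounds for 30 min at 37C, lysed, and cAMP was read by TR-FRET. Data normalized to buffer (basal) and 29 nM porcine relaxin (100%).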
pAkt inh = blocks phosphorylation of Akt; Neuro2A IGF-stimulated pAkt S473 HTRF, 20 min; stronger effect = lower value; activity change, % for hits at 50 µM; actives 0.32% (n = 360,000); in the data active = activity change below about -80%; inconclusive = mostly about -51% to -80%
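Neuro2A cells (4,500/well, DMEM with 0.5% FBS) were treated with compound at a single 50 µM final concentration, stimulated with 6 nM IGF for 20 min at 37 °C, and lysed. Phospho-Akt Ser473 was read by HTRF as 665/615 ratio ×10^4.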
gsp antagonist = gsp mutant antagonism; Potency, µM (doses to about 76.9 µM), hits mostly inhibitors; AID 624288; gsp-mutant cells, cAMP HTRF, 30 min; actives 0.4% (n = 340,000); calls by dose curve; cell line not stated here;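 note: intracellular cAMP measured with PDE inhibitor Ro 20-1724 present during compound exposure; nearly all actives have a fitted effect of over 65% in size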
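G418-selected cells were plated in DMEM/10% FBS for 16-24 h at 37C, then treated with compounds plus the PDE inhibitor […] (300 uM solution added) for 30 min at 37C. Intracellular cAMP was measured by HTRF after 30 min lysis at room temperature.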
gsp agonist = gsp mutant agonism. gsp mutant cells, cAMP HTRF, 30 min. Potency, µM (top dose mostly 76.9 µM), actives largely listed as activators. actives 0.13% (n = 340,000); active = well fitted activation curve with a large enough effect; inconclusive = small, poorly fitted or top-dose-only effect, or another doubt; inactive = no such curve, though single readings can be large or run the other way; cell line not stated here;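 note: phosphodiesterase inhibitor Ro 20-1724 added with compounds to block cAMP breakdown; nearly all actives have a fitted effect of over 60% in size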
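Cells stably selected in G418 were plated at 2000/well, grown 16-24 hr, then given compounds in DMSO with the PDE inhibitor […] (300 uM solution added) for 30 min at 37C; cAMP was read by HTRF.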
RXFP1 antag = blocks the human relaxin receptor RXFP1. HEK293-RXFP1, relaxin-stimulated cAMP HTRF, 30 min; stronger effect = lower value. activity change, negative = inhibition, % at 57.5 µM. actives 0.59% (n = 350,000);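 active = activity change of -60% or lower, but not beyond a set lower limit; inconclusive = change between -60% and -40%, or beyond the set limit; inactive = change above -40%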
Hits are given with their value; - = inactive; ? = inconclusive; . = not tested or not shown; [ ] = remark or other dose.

SMILES | RXFP1 ag | pAkt inh | gsp antagonist | gsp agonist | RXFP1 antag
COc1ccccc1CC(Cc1nc2ccccc2[nH]1)c1nc2ccccc2[nH]1 (stereo not given) | - | - | - | ? | -67
COc1ccc(-c2nc3cc(C(C)C)ccc3o2)cc1NC(=O)c1ccc(C)c(Cl)c1 | - | . | . | . | -
CC(C)=NNc1nc2c(c(=O)[nH]c(=O)n2C)n1CCc1ccccc1 | - | - | - | - | -70
CC(C)(C)c1ccc(NC(=O)CSc2nnc3scc(-c4ccccc4)n23)cc1 | - | . | . | . | -
Cc1nc2nc(NC(=O)c3ccc(C(C)(C)C)cc3)[nH]n2c(=O)c1C | - | . | . | . | -
CCCCCCCCC(=O)N/N=C/c1ccccn1 | - | - | - | - | -
CC1=C(C(=O)Nc2cccc(C(=O)N3CCN(c4cccc(C(F)(F)F)c4)CC3)c2)SCCO1 | - | - | 50µM | - | -
O=C(CNS(=O)(=O)c1ccccc1)NCC(=O)OCc1ccc(Cl)cc1 | - | - | - | 7.9µM | -
O=C(Nc1ccc2nc(SCC(=O)N3CCCC3)sc2c1)c1cccc(F)c1 | - | . | . | . | -101
O=C(Nc1ccncc1)c1ccc2c(c1)C(=O)N(C1CCCCC1)C2=O | - | - | 22.4µM | - | -
Cc1ccc(-c2nn(-c3ccccc3)cc2/C=N/O)cc1 | - | - | - | - | -63.7
COc1ccc(Cl)cc1NC(=O)c1nn(-c2ccc(C)cc2)c(=O)n(C)c1=O | - | . | . | . | -
CCOC(=O)c1nnc(-c2ccccc2)nc1Oc1ccc(Cl)cc1 | - | -119% | - | ? | -
Cc1ccc(C2C(C(=O)c3cccs3)=C(O)C(=O)N2c2nnc(C)s2)cc1 (stereo not given) | 20µM | - | - | -[15.4 µM] | -
CC1=C/C(=N\OS(=O)(=O)c2ccccc2)C(C)=CC1=O | - | - | 28.2µM | - | ?
Cc1ccc(NC(=S)NC(=O)/C=C/c2ccco2)c(O)c1 | - | - | - | - | -62.7
O=C(NC1CCCCC1)c1ccc(CNc2nc(=S)[nH]c3ccccc23)cc1 | - | - | - | -[15.4 µM] | -81
CC1=C(C(N)=O)C(c2cccc(C)c2)n2nc(-c3ccc(Cl)cc3)nc2N1 (stereo not given) | - | . | . | . | -62
CCOC(=O)c1nnn(-c2nonc2N)c1-c1ccc(OC)cc1 | - | -109.6% | - | - | -
C(=N\Nc1nc(Nc2ccccc2)nc(Nc2ccccc2)n1)/c1cccnc1 | - | - | - | ? | -
Cc1cc(C)c(NC(=O)COC(=O)c2cccc3c2C(=O)c2ccccc2C3=O)c(C)c1 | - | - | - | - | -
Cc1ccc(C)c(CSc2cn(CC(=O)N3CCCC3)c3ccccc23)c1 | - | . | . | . | -74
CCCOc1ccc(/C=N/Nc2ccc(C(=O)O)cc2)c(OCCC)c1 | - | - | 10µM | -[15.4 µM] | ?
O=C(Nc1ccc2nc(SCC(=O)N3CCOCC3)sc2c1)c1ccc(F)cc1 | - | . | . | . | -
COc1ccc(N2CCN(C(=O)CC(C)S(=O)(=O)c3ccc4c(c3)NC(=O)CO4)CC2)cc1 (stereo not given) | - | - | ? | - | -
SMILES | RXFP1 ag | pAkt inh | gsp antagonist | gsp agonist | RXFP1 antag
Cc1ccc(Cn2c(=O)n(CCCCC(=O)NCCc3ccc(Cl)cc3)c(=O)c3ccccc32)cc1 | - | . | . | . | .
Cc1nc2c(cnn2-c2ccccc2Cl)c(=O)n1-c1ccc(N2CCC(C)CC2)cc1 | - | - | 35.5µM | - | -
CCC(=O)Nc1ccccc1C(=O)OCc1ccc(C(=O)c2ccccc2)cc1 | - | - | ? | - | -
COc1ccc(/C=C2\SC(=S)N(CCCC(=O)Nc3ccccc3C(=O)O)C2=O)cc1OC | - | - | 35µM | ? | -
COc1ccccc1N1C(=O)CCC1(C#N)c1ccccc1 (stereo not given) | - | -107% | - | - | -
CC(=O)NC(c1ccco1)c1cc(Br)c2cccnc2c1O (stereo not given) | - | . | . | . | .
CCN(CC)CCOC(=O)c1ccc(NC(=O)c2nn(-c3ccc(C)cc3)c(=O)c3c2c2ccccc2n3C)cc1 | - | . | . | . | -
O=S(=O)(/C(=C\c1ccc(C(F)(F)F)cc1)c1nc2ccccc2[nH]1)c1ccccc1 | . | - | - | - | -77
N#Cc1nc(COc2ccccc2)oc1NCCN1CCOCC1 | - | - | - | -[15.4 µM] | -
COc1ccc(N=C(C)C2=C(O)c3ccccc3C2=O)cc1 | - | - | - | - | .
CCOc1ccc(NC(=O)Nc2ccc3c(c2)N(C)C(=O)CS3)cc1 | - | - | - | - | .
O=C(Nc1nc(-c2ccccc2)cs1)c1cccc([N+](=O)[O-])c1 | - | - | 50µM | - | -
CCCNC(=O)C1CCC(Cn2c(=O)c3sccc3n(CC(=O)NCc3cccc(OC)c3OC)c2=O)CC1 (stereo not given) | 22µM | . | . | . | .
Cc1oc2cc3oc(=O)c(CC(=O)N[C@H](C(=O)N[C@@H](C(=O)O)c4ccccc4)C(C)C)c(C)c3cc2c1C | - | - | 50µM | . | .
O=c1c2cc(-c3ccccc3)sc2ncn1/N=C/c1ccco1 | - | -106% | - | - | -
Cc1coc2ccccc2c1=O | . | . | . | . | -
CC(C)NC(=O)c1ccc(C=O)cc1 | . | . | . | . | -
O=C(Nc1ccccc1F)c1ccc(O)c2ncccc12 | - | . | . | . | .
Cc1nn(-c2ccccc2)c(C)c1C(=O)OCC(=O)Nc1ccccc1F | - | - | - | - | -
Cc1ccc(-n2c(SCc3nc(-c4ccc(Cl)cc4)no3)nnc2-c2ccncc2)cc1 | - | . | . | . | .
COCCNC(=O)CCCn1c(SCC(=O)c2ccc(F)cc2)nc2c(sc3ccccc32)c1=O | - | . | . | . | -
Cc1cc(NC(=O)CSc2nc3ccccc3c(=O)n2-c2ccccc2)no1 | - | - | - | -[15.4 µM] | -
CNC(=O)c1c(I)c(NC(C)=O)c(I)c(C(=O)O)c1I | . | . | . | . | -
O=C(CCCN1CCN(c2ccc(F)cc2)CC1)NC1c2ccccc2CSc2ccccc21 (stereo not given) | . | . | . | . | -
Cn1c(=O)cc(SCC(=O)NCCCN2CCOCC2)c2ccccc21 | - | - | - | 22µM | -
N#Cc1c(NC(=O)CN2CCOCC2)oc(-c2ccccc2)c1-c1ccccc1 | - | -107% | - | - | -
Cc1ccc(S(=O)(=O)N(CC(O)CN(C)C)c2ccccc2)cc1 (stereo not given) | - | -108% | - | - | -
Cc1ccc(C(C(=O)NCC2CCCO2)N(C(=O)c2snc(C(N)=O)c2N)c2ccc(C)c(C)c2)o1 (stereo not given) | - | - | - | -[15.4 µM] | -76
Cc1ccc(Cl)cc1N1CCN(C(=O)c2cn(C)c3ccc(S(=O)(=O)N4CCCC4)cc3c2=O)CC1 | - | . | . | . | -
CSc1ccc(CCNC(=O)CCc2nnc3ccc(NCCCN4CCCC4=O)nn23)cc1 | ? | . | - | ? | -70
